ChEMBL document CHEMBL4513216, “Probing the Open Global Health Chemical Diversity Library for Multistage-Active Starting Points for Next-Generation Antimalarials” (ACS Infect Dis, 2020)
Among all 68,000 compounds or so, about 2,700 (4%) showed an effect of 50% or more. This excerpt belongs to a sample that is enriched for strong results.

system: Plasmodium berghei; assay: Screen against P. berghei liver stage (PbLuc), transformed with Luciferase, at 2uM; format: functional, HepG2; details: tested at 2 uM

**Q.** How did the INHIBITION turn out when CN1CCN(C(=O)c2cc3sccc3n2Cc2ccccc2F)CC1 was run?
**A.** Its INHIBITION is -10.78%.

**Q.** With O=C(c1c[nH]cn1)N1CCC(F)(F)C2(CCN(c3ncccn3)C2)C1 (stereo not drawn) as the molecule, how does the INHIBITION read?
**A.** Its INHIBITION is 38%.

**Q.** For Cc1ccccc1OCC(=O)NCC(c1ccc(N(C)C)cc1)N(C)C (stereo not drawn), which INHIBITION is on record?
**A.** The INHIBITION was 36.6%.

**Q.** Which INHIBITION does the source give for Cc1cc(F)ccc1S(=O)(=O)N1CCN(C)Cc2ccccc21 here?
**A.** The INHIBITION was 26.62%.

**Q.** For Cc1cccc(CN2C[C@@H]3COC[C@]3(CNC(=O)c3ccsc3)C2)n1, which INHIBITION is on record?
**A.** Its INHIBITION is -26.88%.

**Q.** O=C(c1cscn1)N1CCC2(CCN(Cc3nccs3)C2)CC1 was tested. Which INHIBITION did it give?
**A.** Its INHIBITION is -14.66%.

**Q.** How did the INHIBITION turn out when CSCCCNC(=O)C1CCC(=O)N(C2CCCC2)C1 (stereo not drawn) was run?
**A.** Its INHIBITION is 56.49%.

**Q.** Which INHIBITION does the source give for Cc1cc(C(=O)NCC(O)c2ccc(Cl)s2)c(C)o1 (stereo not drawn) here?
**A.** The INHIBITION was 57.75%.

**Q.** Which INHIBITION does the source give for CCOC(C)c1noc(CN(C)C(=O)c2ccncc2)n1 (stereo not drawn) here?
**A.** Its INHIBITION is 20.14%.

**Q.** How did the INHIBITION turn out when COCc1nnc(-c2cccc(C(=O)N(C(C)C)C3CCC3)c2)o1 was run?
**A.** The INHIBITION was 21.97%.

**Q.** Which INHIBITION does the source give for CC(C)Nc1nc2c(c(NC3CC3)n1)CCN(C1CCOCC1)CC2 here?
**A.** The INHIBITION was 4.95%.

**Q.** CN(Cc1ccccc1-n1cccn1)c1nc(N)nc2c1CCNCC2 was tested. Which INHIBITION did it give?
**A.** Its INHIBITION is 5.86%.

**Q.** Cc1cccc(CN(Cc2ccccn2)Cc2ncc(C(C)(C)C)o2)c1 was tested. Which INHIBITION did it give?
**A.** Its INHIBITION is 43.44%.

**Q.** For Cc1ccc(OCC(C)NS(C)(=O)=O)cc1 (stereo not drawn), which INHIBITION is on record?
**A.** The INHIBITION was 41.84%.

**Q.** For Cc1cccc(C(=O)N2CC[C@H]3C[C@@H](C)O[C@@H]3C2)n1, which INHIBITION is on record?
**A.** The INHIBITION was 1.29%.

**Q.** Which INHIBITION does the source give for CCn1cc(CN2CCN(CC(O)c3cc(C)ccc3C)CC2)c(C)n1 (stereo not drawn) here?
**A.** Its INHIBITION is -2.2%.

**Q.** For CCS(=O)(=O)N1CCc2ccc(NC(=O)Nc3ccc(F)cc3F)cc21, which INHIBITION is on record?
**A.** Its INHIBITION is 36.98%.

**Q.** O=C(NCc1cc[nH]n1)N1CCCCC(N2CCCC2)C1 (stereo not drawn) was tested. Which INHIBITION did it give?
**A.** Its INHIBITION is 8.37%.

**Q.** With Cc1cc(C(=O)NCc2c(C)nn(C)c2C)nc(N2CCCC2)n1 as the molecule, how does the INHIBITION read?
**A.** The INHIBITION was -70.38%.

**Q.** How did the INHIBITION turn out when Cc1nnc([C@@H]2C[C@H]3CN(C(=O)c4c(C)noc4C)C[C@H]3O2)[nH]1 was run?
**A.** Its INHIBITION is 38.2%.

**Q.** Which INHIBITION does the source give for O=C(COc1cccc2c1CCC2=O)NCc1ccccc1Cl here?
**A.** The INHIBITION was -21.15%.

**Q.** Which INHIBITION does the source give for CCNC(c1cccnc1)c1ccc(F)c(C)c1 (stereo not drawn) here?
**A.** The INHIBITION was 1.61%.

**Q.** Cc1cc(C)nc(C2CCCN2C(=O)c2cnccn2)n1 (stereo not drawn) was tested. Which INHIBITION did it give?
**A.** The INHIBITION was -48.89%.

**Q.** Which INHIBITION does the source give for O=C(COc1coc(CN2CCOCC2)cc1=O)Nc1ccc(Cl)cc1 here?
**A.** The INHIBITION was 16.49%.

**Q.** Which INHIBITION does the source give for O=C(c1ccoc1)N1CCC2(CC1)COC(COc1ccccn1)C2 (stereo not drawn) here?
**A.** Its INHIBITION is 24.51%.

**Q.** Cc1cnn(CCNCc2cccnc2)c1 was tested. Which INHIBITION did it give?
**A.** The INHIBITION was 0.9%.

**Q.** For CCOCC(=O)N1CCC[C@]2(C[C@@H](OCc3ccncc3)CO2)C1, which INHIBITION is on record?
**A.** Its INHIBITION is 55.15%.

**Q.** For COCc1nc(C(=O)N2CCCC(n3cccn3)C2)cs1 (stereo not drawn), which INHIBITION is on record?
**A.** The INHIBITION was 21.89%.

**Q.** How did the INHIBITION turn out when CC(C)(C)OCC1CN(Cc2cccs2)S(=O)(=O)c2cnccc2O1 (stereo not drawn) was run?
**A.** The INHIBITION was 35.6%.

**Q.** NCCO[C@H]1C[C@@H](O)C12CCN(C1Cc3ccccc3C1)CC2 was tested. Which INHIBITION did it give?
**A.** The INHIBITION was -17.86%.

**Q.** For Cc1cccc(COc2ccc(C(C)NS(N)(=O)=O)cc2)c1 (stereo not drawn), which INHIBITION is on record?
**A.** The INHIBITION was 9.42%.

**Q.** For CCc1ncc(C(=O)NCC2CCN(Cc3ccncc3)CC2)cn1, which INHIBITION is on record?
**A.** The INHIBITION was -6.29%.

**Q.** For Cc1ccccc1C(C)NC(=O)c1ccc(=O)n(C)c1 (stereo not drawn), which INHIBITION is on record?
**A.** Its INHIBITION is 64.9%.

**Q.** O=C(Nc1ccc2c(c1)OCO2)N1CCN(CCn2ccnc2)CC1 was tested. Which INHIBITION did it give?
**A.** The INHIBITION was 58.59%.

**Q.** With CN(C)c1nccc(C2CCCN(C(=O)CO)C2)n1 (stereo not drawn) as the molecule, how does the INHIBITION read?
**A.** Its INHIBITION is 1.13%.

**Q.** How did the INHIBITION turn out when Cc1cc(C(C)(O)CNC(=O)OC(C)(C)C)c(C)o1 (stereo not drawn) was run?
**A.** The INHIBITION was 25.21%.

**Q.** Cn1ccc(C(=O)N2CCC(c3cc(CCO)n(C)n3)C2)n1 (stereo not drawn) was tested. Which INHIBITION did it give?
**A.** The INHIBITION was -14.3%.

**Q.** How did the INHIBITION turn out when O=S(=O)(c1ccc(Cl)s1)N1CCCn2ncnc21 was run?
**A.** Its INHIBITION is -49.84%.

**Q.** With O=C(c1cncs1)N1CCOCC(Cc2ccccn2)C1 (stereo not drawn) as the molecule, how does the INHIBITION read?
**A.** Its INHIBITION is -11.3%.

**Q.** How did the INHIBITION turn out when Cc1nc(C)c(CC(=O)N2C[C@@H](C(=O)O)[C@H](c3ccncc3)C2)s1 was run?
**A.** The INHIBITION was 56.78%.

**Q.** For O=c1[nH]c(-c2ccc(F)cc2)nc2c1CCNC2, which INHIBITION is on record?
**A.** Its INHIBITION is 53.66%.

**Q.** Which INHIBITION does the source give for COc1cc(C)c(S(=O)(=O)CC(=O)N(C)C2CC2)cc1OC here?
**A.** Its INHIBITION is 51.87%.

**Q.** With CS(=O)(=O)c1ccc(Cl)c(C(=O)NCCC2=CCCCC2)c1 as the molecule, how does the INHIBITION read?
**A.** The INHIBITION was 6.92%.

**Q.** Cc1nc(CN2CCN(C(=O)CCc3ccco3)CC2)cs1 was tested. Which INHIBITION did it give?
**A.** The INHIBITION was 60.09%.

**Q.** How did the INHIBITION turn out when Cc1cc(C(=O)N2CC[C@@H]3CN(C)S(=O)(=O)[C@@H]3CC2)no1 was run?
**A.** Its INHIBITION is -27.81%.

**Q.** For Cn1cc(CN(CC2(O)CCNC2)C2CCCCC2)cn1 (stereo not drawn), which INHIBITION is on record?
**A.** Its INHIBITION is 60.64%.

**Q.** Which INHIBITION does the source give for CCc1ccc(C2CC(=O)Nc3cc(NS(C)(=O)=O)ccc32)o1 (stereo not drawn) here?
**A.** The INHIBITION was -24.85%.

**Q.** How did the INHIBITION turn out when Cc1cnn(C2CCCN(C(=O)c3ccn(C)c(=O)c3)C2)c1 (stereo not drawn) was run?
**A.** The INHIBITION was 16.51%.

**Q.** How did the INHIBITION turn out when CC(C)[C@@H]1CN(C(=O)C2(c3ccccc3)CC2)C[C@H]1C(=O)O was run?
**A.** Its INHIBITION is 69.67%.

**Q.** Cc1cscc1-c1nc(C2CCOC2)no1 (stereo not drawn) was tested. Which INHIBITION did it give?
**A.** Its INHIBITION is 10.22%.

**Q.** COc1ccccc1C1CNCCN1C(=O)c1ccc(F)cc1 (stereo not drawn) was tested. Which INHIBITION did it give?
**A.** Its INHIBITION is -20.28%.

**Q.** How did the INHIBITION turn out when COc1ccccc1OCCN1CCC(N2CCNC2=O)CC1 was run?
**A.** The INHIBITION was 3.86%.

**Q.** NC(=O)C(NC(=O)COC1CCCC1)c1ccccc1 (stereo not drawn) was tested. Which INHIBITION did it give?
**A.** The INHIBITION was -6.27%.

**Q.** Which INHIBITION does the source give for CN1CCc2c(C#N)c(NCCc3ccccc3)n3cnnc3c2C1 here?
**A.** The INHIBITION was -30.35%.

**Q.** How did the INHIBITION turn out when Cc1cc(NC(=O)C(C)Nc2cccc(COCc3ccco3)c2)on1 (stereo not drawn) was run?
**A.** Its INHIBITION is 55.52%.

**Q.** For CCOc1ccc(C(=O)Nc2c(C)nc3ccc(Cl)cn3c2=O)cc1, which INHIBITION is on record?
**A.** Its INHIBITION is 27%.

**Q.** Cc1ccccc1[C@@H]1CN(Cc2c(C)noc2C)C[C@H]1C(=O)O was tested. Which INHIBITION did it give?
**A.** Its INHIBITION is -18.65%.

**Q.** How did the INHIBITION turn out when CCCS(=O)(=O)N1CCC2(CCC(=O)N(Cc3ccccc3)C2)CC1 was run?
**A.** The INHIBITION was 57.91%.

**Q.** COCCCN1CCN(c2ncnc3nc(C)cc(C)c23)CC1 was tested. Which INHIBITION did it give?
**A.** The INHIBITION was 19.27%.

**Q.** How did the INHIBITION turn out when CCOCc1nn(CC2CC2)c2c1CN(Cc1cccs1)CC2 was run?
**A.** The INHIBITION was 34.93%.

**Q.** For CC(=O)Nc1ccc(C(=O)NCCCn2cccc2)cc1, which INHIBITION is on record?
**A.** Its INHIBITION is 30.58%.

**Q.** Which INHIBITION does the source give for O=C(C1CCS(=O)(=O)CC1)N1CCC(Cc2ccc(F)cc2)CC1 here?
**A.** Its INHIBITION is 9.75%.

**Q.** With COc1ccc(C(=O)NCCN2CCC(c3cccs3)CC2)cc1OC as the molecule, how does the INHIBITION read?
**A.** Its INHIBITION is 66.04%.

**Q.** CC(C)OCc1cccc(CNc2cnn(C)c(=O)c2Cl)c1 was tested. Which INHIBITION did it give?
**A.** Its INHIBITION is 4.18%.

**Q.** CCn1nccc1CNC(=O)C1CCCC1 was tested. Which INHIBITION did it give?
**A.** The INHIBITION was -56.08%.

**Q.** Which INHIBITION does the source give for CN(CCCN1CCCC1)[C@@H]1c2ccccc2C2(CCNCC2)[C@H]1O here?
**A.** The INHIBITION was 9.18%.

**Q.** For Cc1nnc(NC(=O)NCc2ccc(OC3CCCC3)nc2)s1, which INHIBITION is on record?
**A.** Its INHIBITION is 12.74%.

**Q.** How did the INHIBITION turn out when CCc1ncnc2c1CCN(S(=O)(=O)c1ccccc1)CC2 was run?
**A.** Its INHIBITION is 5.44%.
